Sampled rows, rich in hits. Any-hit rate of the full collection: about 4.1%.
ssDAF12 agonist – S. stercoralis DAF-12 nuclear receptor activators, primary screen, cell-based, luminescence, HEK293, GRIP1 co-expression, lit1-tk-luc | AID 652126, 2013 | Nuclear hormone receptor DAF-12 (Strongyloides stercoralis) | hit rate 1% among 370,000 | HEK293 ssDAF-12/GRIP1 lit1-tk-luc reporter; % of 3 µM dafachronic acid response | activation, % at 6.8 µM;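 active = activation above the mean over all tested compounds plus 3 SD, cut at about 0.9% in these data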;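 note: 0% = DMSO-only wells and 100% = 3 µM delta7-dafachronic acid wells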
hgDAF12 agonist – H. glycines DAF-12 receptor agonists, primary screen, cell-based, luminescence, HEK293, GAL4 fusion, UAS-luciferase; hit rate 1.8% among 370,000; activation, % at 6.8 µM; HEK293 GAL4-hgDAF12 UAS-luciferase reporter, agonist luminescence; normalized to butyrate control;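 active = activation above a cutoff set at the mean of all screened compounds plus 3 SD, cut at about 10% in these data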;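 note: 0% = DMSO wells and 100% = sodium butyrate wells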
DAX1 inh-1 – DAX1 (NR0B1) inhibitors on StAR promoter, primary screen, cell-based, luminescence, SF-1 (NR5A1), full-length DAX-1 | HEK293T StAR-luciferase reporter, SF-1/DAX-1 repression relief | inhibition, % at 6.8 µM | hit rate 1.1% among 370,000;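 active = inhibition above the mean over all tested compounds plus 3 SD, cut at about 3.6% in these data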;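 note: 0% = DAX-1 cells with DMSO and 100% = cells lacking DAX-1 with DMSO; higher inhibition means more luminescence from relief of DAX-1 repression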
hcDAF12 agonist – H. contortus DAF-12 nuclear receptor activators, primary screen, cell-based, luminescence, HEK293, lit1-tk-luc reporter; HEK293 hcDAF-12 lit1-tk-luc reporter; 0% DMSO, 100% Δ7-dafachronic acid; activation, % at 6.8 µM; hit rate 1.4% among 370,000; AID 652067, 2013;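 active = activation above the mean of all tested compounds plus 3 SD, cut at about 5.5% in these data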;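 note: 100% = response to 3 µM Δ7-dafachronic acid high control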
DAX1 inh-2 – DAX1 (NR0B1) inhibitors, primary screen, cell-based, HEK293, Gal4-DAX1, luciferase luminescence. AID 504766, 2011. inhibition, % at 6.75 µM. Nuclear receptor subfamily 0 group B member 1 (Homo sapiens), P51843. hit rate 0.99% among 340,000. HEK293 Gal4-DAX1 luciferase reporter;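 active = inhibition above the mean over all tested compounds plus 3 SD, cut at about 4.2% in these data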;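 note: 0% = DAX1-transfected cells with DMSO and 100% = empty-vector control cells with DMSO; inhibition shows as a rise in luminescence from relieved DAX1 repression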
Target sequence (P51843 207-470 limits assumed): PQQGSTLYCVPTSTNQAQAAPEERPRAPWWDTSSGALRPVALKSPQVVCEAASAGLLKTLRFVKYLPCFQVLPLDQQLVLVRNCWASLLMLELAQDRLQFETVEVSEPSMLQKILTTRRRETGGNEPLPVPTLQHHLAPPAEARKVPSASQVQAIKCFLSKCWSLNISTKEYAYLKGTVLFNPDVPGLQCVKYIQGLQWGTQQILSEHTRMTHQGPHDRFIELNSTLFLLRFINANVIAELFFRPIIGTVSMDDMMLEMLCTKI
Numbers without * were called inactive.

Screening S=C(Nc1cccc(Cl)c1)OC1CCC12CCC(c1ccccc1)CC2 (centres undefined) returned ssDAF12 agonist -1.6, hgDAF12 agonist -1.9, DAX1 inh-1 -0.9 and hcDAF12 agonist 2.6.
For COC(=O)[C@]12C[C@H](CC(=O)NCC3CCCCC3)C(=O)N(Cc3ccc4c(c3)OCO4)C1=C[C@H](COCc1ccccc1)O[C@@H]2C the results were ssDAF12 agonist -0.9, hgDAF12 agonist 1.4, DAX1 inh-1 -1.4 and hcDAF12 agonist -0.9.
`NS(=O)(=O)c1ccc(NCC2COc3ccccc3O2)c([N+](=O)[O-])c1` (centres undefined) gave ssDAF12 agonist 0.1, hgDAF12 agonist 11.2*, DAX1 inh-1 0.1, hcDAF12 agonist 3.8 and DAX1 inh-2 -0.2.
CC(C)(C)c1ccc(OCC(=O)NCC(c2cccs2)N2CCOCC2)cc1 (centres undefined) was read as ssDAF12 agonist -0.9, hgDAF12 agonist -2.0, DAX1 inh-1 4.3*, hcDAF12 agonist -0.6 and DAX1 inh-2 -2.5.
COc1ccc(NS(=O)(=O)c2cc(NC(=O)c3ccco3)ccc2N2CCCCC2)cc1 was read as ssDAF12 agonist -1.1, hgDAF12 agonist 0.8, DAX1 inh-1 -0.5, hcDAF12 agonist -2.5 and DAX1 inh-2 -1.2.
For CCN1CCN(c2cc3c(nn2)Oc2ccccc2N3C)CC1 the results were ssDAF12 agonist -0.6, hgDAF12 agonist 12.1*, DAX1 inh-1 2.9, hcDAF12 agonist 4.0 and DAX1 inh-2 0.3.
Screening O=C(Oc1ccccc1)c1ccccc1 returned ssDAF12 agonist -0.9, hgDAF12 agonist 1.7, DAX1 inh-1 -0.6, hcDAF12 agonist 1.6 and DAX1 inh-2 0.0.
`CCn1c(SCC(=O)c2cc(OC)ccc2OC)nnc1C(C)C` gave ssDAF12 agonist 1.2*, hgDAF12 agonist 2.6, DAX1 inh-1 0.7, hcDAF12 agonist 2.8 and DAX1 inh-2 1.6.
`Cc1nc2ccc(NC(=O)c3ccccc3)cc2s1` gave ssDAF12 agonist -0.7, hgDAF12 agonist 11.2*, DAX1 inh-1 2.2, hcDAF12 agonist 2.1 and DAX1 inh-2 2.9.
`COc1cccc(C(=O)Nc2ccc(N(C)C)cc2)c1OC` gave ssDAF12 agonist 0.1, hgDAF12 agonist 12.3*, DAX1 inh-1 2.7, hcDAF12 agonist 1.6 and DAX1 inh-2 0.7.
N#C/C(=C\c1cccs1)C(=O)Nc1ccccn1 was read as ssDAF12 agonist 0.5, hgDAF12 agonist 6.8, DAX1 inh-1 2.6, hcDAF12 agonist 2.8 and DAX1 inh-2 6.9*.
For COc1cccc(N2CCN(C(=O)c3ccc4nc(N5CCC(C)CC5)sc4c3)CC2)c1 the results were ssDAF12 agonist -1.0, hgDAF12 agonist 11.8*, DAX1 inh-1 1.3 and hcDAF12 agonist 0.7.
Screening Cc1ccccc1NC(=O)NCCc1c[nH]c2ccccc12 returned ssDAF12 agonist -0.7, hgDAF12 agonist -2.9, DAX1 inh-1 -0.6, hcDAF12 agonist -2.2 and DAX1 inh-2 -1.6.
Screening Cc1nc2ccc(NC(=O)c3ccco3)cc2s1 returned ssDAF12 agonist -0.9, hgDAF12 agonist 12.1*, DAX1 inh-1 1.5, hcDAF12 agonist 0.8 and DAX1 inh-2 0.6.
Screening O=C1C(=O)c2c(ccc3ccccc23)-c2ccccc21 returned ssDAF12 agonist 0.2, hgDAF12 agonist 0.2, DAX1 inh-1 -1.3, hcDAF12 agonist 3.4 and DAX1 inh-2 1.1.
For CCCCCCC1(C)NC(=S)N(c2ccccc2)N1 (centres undefined) the results were ssDAF12 agonist 5.7*, hgDAF12 agonist 1.4, DAX1 inh-1 0.1, hcDAF12 agonist 1.1 and DAX1 inh-2 0.0.
Screening CC(C)CCN1C(Nc2ccccc2)=NC[C@@H]1CC(C)C returned ssDAF12 agonist -0.4, hgDAF12 agonist 0.7, DAX1 inh-1 -0.5, hcDAF12 agonist 6.3* and DAX1 inh-2 0.7.
Screening Nc1[nH]c(C(=O)c2ccccc2)c(-c2ccc(Br)cc2)c1C(=O)N1CCN(CCO)CC1 returned ssDAF12 agonist -1.9, hgDAF12 agonist 3.1 and hcDAF12 agonist -0.4.
For NC(=O)CSc1nnc(Cn2cnc3ccccc32)o1 the results were ssDAF12 agonist -0.9, hgDAF12 agonist -1.9, DAX1 inh-1 0.0, hcDAF12 agonist -0.8 and DAX1 inh-2 4.2*.
`COc1cccc(N=Cc2nc(-c3ccccc3)oc2OC(C)=O)c1` gave ssDAF12 agonist -1.3, hgDAF12 agonist -0.3, DAX1 inh-1 -0.5, hcDAF12 agonist 1.6 and DAX1 inh-2 4.0.
CC1(C)CC(=O)c2sc(NC(=O)C(C)(C)C)nc2C1 was read as ssDAF12 agonist 1.5*, hgDAF12 agonist 6.5, DAX1 inh-1 0.8, hcDAF12 agonist 1.6 and DAX1 inh-2 0.5.
Cc1cccc(-c2cccc3c4c([nH]c23)[C@@H]2C[C@H](N(C)C(=O)c3ccccc3C)[C@H]([C@H](C)O)CN2CC4)c1 was read as ssDAF12 agonist -2.0, hgDAF12 agonist -0.2, DAX1 inh-1 -0.8 and hcDAF12 agonist -1.4.
For Cc1cccc(C)c1NC(=O)c1c[nH]c2ccccc12 the results were ssDAF12 agonist -0.6, hgDAF12 agonist 6.6, DAX1 inh-1 0.8, hcDAF12 agonist 6.2* and DAX1 inh-2 0.7.
`CC(C)(C)OC(=O)N1CCC(C(=O)Nc2ccc(C(=O)NCc3ccccc3)cc2)CC1` gave ssDAF12 agonist -1.6, hgDAF12 agonist -3.3, DAX1 inh-1 0.4, hcDAF12 agonist -0.9 and DAX1 inh-2 -1.6.
Screening COC(=O)[C@@]12CCCCC3=C1N(CCC3)C(=O)[C@H]2CC(=O)N1CCSCC1 returned ssDAF12 agonist 1.5*, hgDAF12 agonist 0.4, DAX1 inh-1 -1.1 and hcDAF12 agonist -1.1.
For C[C@H](c1ccccc1)N1C[C@@H](COCc2ccccc2)Oc2cc(N3CC[C@@H](O)C3)ccc2S1(=O)=O the results were ssDAF12 agonist -1.5, hgDAF12 agonist 3.8, DAX1 inh-1 3.9* and hcDAF12 agonist -1.0.
For CCOC(=O)c1sc(=NC(=O)c2cccc(C)c2)n(C)c1C the results were ssDAF12 agonist -0.6, hgDAF12 agonist 7.2, DAX1 inh-1 3.8*, hcDAF12 agonist 2.4 and DAX1 inh-2 0.8.
`Cc1ccc2nc3n(c(=O)c2c1)-c1ccc(Cl)cc1C(=O)NC3Cc1ccccc1` (centres undefined) gave ssDAF12 agonist -1.1, hgDAF12 agonist 0.0, DAX1 inh-1 -0.5 and hcDAF12 agonist 1.7.
